# Assay outcomes as filed in PubChem.
# Rows were chosen to be rich in hits. Some 17% of all compounds tested hit in one or more screens of this group.
# TDP1 cell noCPT: qHTS for Inhibitors of human tyrosyl-DNA phosphodiesterase 1 (TDP1): qHTS in cells in absence of CPT. DT40 Tdp1-/- hTDP1 cells, no CPT, ATP luminescence, 48 h. Potency, µM (doses to about 46.2 µM), inactives show at the top dose activity change, negative = growth inhibition, usual class: inhibitors. 15% of 420,000 active. AID 686978, 2013; further: on the % scale 0 is the no-effect control and ±100 the full control effect; nearly all actives have a fitted effect of over 55% in size
#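 DT40 Tdp1-/-;hTDP1 cells, no CPT (DMSO vehicle only), 400 cells/well; compounds pin-transferred; ≥48 hr, 37 °C; CellTiter-Glo 30 min RT dark, luminescence read.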
# TDP1 inh: qHTS Assay for Inhibitors of Tyrosyl-DNA Phosphodiesterase (TDP1); recombinant TDP1, AlphaScreen DNA substrate cleavage; Potency, µM (titrated, usually from 130 µM), without a hit: top-dose activity change, negative = inhibition, most hits filed as inhibitors; AID 485290, 2010; 0.28% of 350,000 active; Tyrosyl-DNA phosphodiesterase 1 (Homo sapiens), Q9NUW8; further: on the % scale 0 is the no-effect control and ±100 the full control effect; nearly all actives have a fitted effect of over 40% in size
#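 E. coli-derived human Tdp1, 1 nM final. Cpd preinc 15 min RT; substrate 15 nM final, 5 min RT; AS bead mix 10 ug/ml final, 10 min RT. Signal loss = tyrosine-FITC cleavage. No-enzyme wells = max signal.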
# ClpP mod: qHTS Assay for Activators of ClpP; ATP-dependent Clp protease proteolytic subunit (Bacillus subtilis (strain 168)), P80244; purified B. subtilis ClpP, FRET peptide cleavage, 20 min; Potency, µM (doses to about 57.5 µM), inactives show at the highest dose activity change, negative = active; 1.9% of 340,000 active; AID 651965, 2013; active means well fitted falling curve with a large enough effect; inconclusive means small, poorly fitted or top-dose-only effect; inactive means no such curve, though single readings can be large or run the other way; further: the source files actives as falling curves though it sought activators and does not explain the sign; nearly all actives have a fitted effect of over 65% in size
# Target sequence (P80244 whole entry, looked up): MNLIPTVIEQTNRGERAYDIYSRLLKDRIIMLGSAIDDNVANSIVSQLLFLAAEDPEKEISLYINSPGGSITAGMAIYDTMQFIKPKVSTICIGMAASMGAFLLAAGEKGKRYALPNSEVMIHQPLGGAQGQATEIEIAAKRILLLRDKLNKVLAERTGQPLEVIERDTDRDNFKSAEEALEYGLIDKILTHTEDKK
#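 ClpP 10 microg/mL final, pH 8 Tris/KCl buffer with BSA, glycerol, Tween-20; compound pinned in; FRET-FV substrate; RT 20 min; Ex320/Em430; ΔFRET vs ADEP 5.8 microM, DMSO, no enzyme.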
# TDP1 cell CPT: qHTS for Inhibitors of human tyrosyl-DNA phosphodiesterase 1 (TDP1): qHTS in cells in presence of CPT. chicken DT40 Tdp1-/-;hTDP1 cells + 20 nM CPT, ATP luminescence, 48 h. Potency, µM (highest dose often 46.2 µM), without a hit: at the highest dose activity change, negative = growth inhibition, usual class: inhibitors. 12% of 420,000 active. AID 686979, 2013; further: on the % scale 0 is the no-effect control and ±100 the full control effect; nearly all actives have a fitted effect of over 55% in size
#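 Cell growth measured by CellTiter-Glo luminescence after a minimum 48 h, 37 C compound exposure with 20 nM CPT in Tdp1-knockout DT40 cells stably expressing hTDP1, seeded 400/well; qHTS titration format.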
# An asterisk follows results filed as active; ? = inconclusive; nt = no result given; ! = not active in a repeat; [ ] = dose if it differs, or a comment. Unless noted, the call rests on the fitted dose curve; in most records, active means well fitted curve in the direction sought with a large enough effect; inconclusive means small, poorly fitted or top-dose-only effect, or another doubt; inactive means no such curve, though single readings can be large; an effect the other way counts as inactive or inconclusive. Potency means the concentration at half of the fitted maximal effect.
SMILES,TDP1 cell noCPT,TDP1 inh,ClpP mod,TDP1 cell CPT
Cc1cc(C(=O)O)ccc1-c1ccc(/C=C2\NC(=O)N(Cc3ccccc3Cl)C2=O)o1,-13%,-3%,nt,23%
CCOC(=O)c1sc2nc3c(cc2c1N)COC(C(C)C)C3 (centres undefined),-10%,-4%,1%,-1%
O=C(CSC1=NNC(c2ccccn2)S1)Nc1cccc(Cl)c1 (centres undefined),1.8µM*,nt,nt,1.8µM*
Cc1cccn2c(=O)c(/C=C(\C#N)C(N)=O)c(N3CCN(c4ccccc4)CC3)nc12,6.5µM*,nt,?,?
CCCn1c(N)c(N(CCOC)C(=O)c2cccc(S(=O)(=O)N3CCCc4ccccc43)c2)c(=O)[nH]c1=O,?,5%,32µM*,?
CCN(CC)S(=O)(=O)c1cc(-c2onc(C)c2C)ccc1OC,?,5%,0%,?
CCCCN(C)CCCNC(=O)Cn1ncc2c3ccccc3n(Cc3ccccc3)c2c1=O,?,0%,?,?
O=C(Nc1cccc(Cl)c1)N(CCN1CCOCC1)Cc1cccc(Cl)c1,?,3%,-2%,?
Fc1ccc(-c2nnc3ccc(N4CCc5ccccc5C4)nn23)cc1,8.2µM*,4%,4%,9.2µM*
CCN1CCN(CC(=O)Nc2cc(S(=O)(=O)N3CCCCC3)ccc2Cl)CC1,-10%,0%,nt,-25%
CC(C)Oc1ccc(C(=O)N/N=C/c2ccc(-c3ccc(S(=O)(=O)Nc4ncccn4)cc3)o2)cc1,-24%,nt,14µM*,-5%
COc1cc(C(=O)Nc2ccc3nc(N4CCOCC4)sc3c2)cc(OC)c1OC,?,4%,-2%,?
O=C(Cn1cnc2ccccc2c1=O)c1ccc(OC(F)F)cc1,-11%,nt,nt,6%
COC(=O)c1ccccc1NC(=O)CCC(=O)N1CC(C)Oc2ccc(C)cc21 (centres undefined),?,nt,-9%,15µM*
CC(=O)OC1CCC2(C)C(CCC3C2CC(=NO)C2(C)C(C(C)OC(C)=O)CCC32)C1 (centres undefined),18µM*,nt,2%,15µM*
O=C(c1ccccc1C(F)(F)F)N1CCOc2c(cc(-c3nc4ccccc4s3)cc2OC2CCOC2)C1 (centres undefined),-5%,nt,nt,23%[9.04 µM]
CC(=O)c1sc(=S)n(-c2ccccc2)c1C,-13%,1%,nt,-14%
CCc1nc(-c2cc3ccc(C)cc3[nH]c2=O)no1,0%,-7%,14µM*,-6%
CCCCc1cc2ccccc2c(OCCN(C)C)n1,?,4%,-4%,9µM*!
CN1CCN(C(=O)c2ccc3c(=O)n(Cc4ccc5c(c4)OCO5)c(=S)[nH]c3c2)CC1,13µM*,nt,2%,22µM*
CCn1c(SCc2nc(-c3ccccc3)no2)nnc1-c1ccco1,?,5%,0%,-5%
Cn1c(=O)c2[nH]c(N3CCCCC3)nc2n(C)c1=O,1%,3%,nt,21µM*
O=C(Nc1ccc(Cl)cc1)c1ccc(OCC2CCCO2)cc1 (centres undefined),?,3%,14µM*,8%
CCCCCNC(=O)c1c[nH]c2ccc(S(=O)(=O)N3CCC4(CC3)OCCO4)cc2c1=O,?,nt,16µM*,?
COC(=O)c1cc(C)[nH]c2c(C)cc3nc4ccccc4c3c12,?,?,-7%,?
SMILES,TDP1 cell noCPT,TDP1 inh,ClpP mod,TDP1 cell CPT
CC(=O)c1ccc(NC(=O)CSc2ccc(-c3sc(C)nc3C)nn2)cc1,?,3%,0%,13µM*
COc1cc(/C=N/NC(=O)CCn2c3ccccc3c3ccccc32)ccc1O,23µM*,3%,-20%,?
COc1cc(OC)nc(C(NC(=O)C2CCN(Cc3ccc(Oc4ccccc4)cc3)CC2)c2ccc(F)cc2)n1 (centres undefined),?,nt,0%,26µM*
Cc1cnc(-n2ncc(C(=O)N(C)CC3CCCN(C)C3)c2C2CC2)nc1-c1cccs1 (centres undefined),-6%,nt,nt,0%
O=C(CSc1nnc(COc2ccc(F)cc2)o1)N1CCCCC1,-20%,nt,nt,-3%
CCCC12CN3CC(C)(CN(C1)C3c1ccc(OCc3ccccc3)cc1)C2=O (centres undefined),?,-7%,0%,?
Clc1ccc2nc(-c3ccco3)c(Cc3ccccc3)n2c1,?,nt,-30%,16µM*
COc1ccc(/C=C2\CC/C(=C\c3ccc(OC)cc3OC)C2=O)c(OC)c1,?,2%,0%,?
Cc1oc(-c2ccc(C(=O)NCc3ccc(Cl)cc3)cc2)nc1CS(=O)(=O)c1ccccc1,?,3%,?,?
CCCCCCSc1cc(-c2nc3ccc(Cl)cn3c2NCCCC)ccc1OC,?,-1%,?,?
O=C(CN1c2ccccc2Sc2ccccc21)N/N=C/c1ccccc1,?,nt,2%,?
CCc1nnc(NC(=O)CSc2nc3[nH]c(=O)cc(O)c3s2)s1,6.5µM*,-2%,0%,6.5µM*
Cc1ccc2c(c1)N(C(=O)CSc1nncn1C)C(C)(C)c1ssc(=S)c1-2,?,12%,-1%,26µM*
COc1ccc(C(=O)CCc2ccc(OC)c(OC)c2)cc1,18µM*,nt,nt,?
CCc1ccc(OCC(=O)NCC(c2ccc(OC)cc2)N2CCOCC2)cc1 (centres undefined),?,-1%,-1%,?
CCCCNc1c(-c2cccnc2)nc2nc(C)cc(C)n12,12µM*,nt,-7%,?
CCN1C(=O)C2CCCCN2c2ccc(C(=O)NCCOC)cc21 (centres undefined),5%,nt,-6%,21%
O=C(NCC1OCCc2ccccc21)c1ccc(NC(=O)c2ccc(Cl)cc2)cc1 (centres undefined),16µM*,1%,-16%,23µM*
CNS(=O)(=O)c1cccc(C(=O)OCc2cc(=O)oc3c(C)c(O)ccc23)c1,18µM*,-19%,nt,?
